Laboratory results published in PubChem BioAssay.
Records with an inconclusive call do not appear. Activity calls are given as the source filed them.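 How the source made its calls, unless noted: active means GFP response below 50% of the DMSO control; inconclusive means fewer than 70 events counted for a yeast strain; inactive means the rest.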

Tests used:
[1] = RPL19A-GFP modulators, yeast TOR pathway, confirmation, cell-based, S. cerevisiae, flow cytometry, cherry picks, mother/daughter gates (AID 2270); settings: S. cerevisiae RPL19A-GFP strain, 3 h, at 10 µM, stronger effect = lower value, 100 = same GFP as DMSO wells
[2] = LAP4-GFP expression modulators in yeast, confirmation, cell-based, cherry picks, flow cytometry, mother/daughter gates (AID 2271;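 active means GFP response above 150% of the DMSO control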;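 further: ratio of sample to DMSO plate mean so 100% equals DMSO level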); settings: S. cerevisiae LAP4-GFP strain, 3 h, at 10 µM, stronger effect = higher value
[3] = modulators of CIT2-GFP expression in yeast, confirmation, S. cerevisiae, GFP fusion, cherry picks, mother/daughter gates (AID 2274;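 active means GFP response above 150% of the DMSO level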); settings: S. cerevisiae CIT2-GFP strain, flow cytometry, 3 h, at 10 µM, stronger effect = higher value
[4] = yeast TOR pathway RPL19A-GFP modulators, primary screen, cell-based, S. cerevisiae, multiplex flow cytometry (AID 1862; in the data active means percent of DMSO control GFP below about 86%;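 further: lower values mimic rapamycin by blocking the RPL19A rise seen in DMSO cells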); settings: S. cerevisiae RPL19A-GFP strain, flow cytometry fluorescence, 3 h; at 10 µM; stronger effect = lower value
[5] = modulators of MEP2-GFP levels in yeast, primary screen, S. cerevisiae, multiplex flow cytometry (AID 1867;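 active means GFP response, as percent of the DMSO control, above the screen-wide mean plus 3 SD, about 139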;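 further: median GFP channel fluorescence of barcode-gated MEP2-GFP cells measured by flow cytometry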); settings: S. cerevisiae MEP2-GFP strain, 3 h, at 10 µM, stronger effect = higher value
[6] = modulators of CIT2-GFP expression in yeast, primary screen, S. cerevisiae, GFP fusion, multiplex flow cytometry (AID 1870;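 active means percent response above a set limit, the screen-wide mean plus 3 SD, cut at about 130% in these data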;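 further: barcoded CIT2-GFP strain pooled with four other GFP strains with rapamycin as positive control; median GFP fluorescence per well over plate mean of DMSO wells so 100% = DMSO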); settings: 3 h, at 10 µM, stronger effect = higher value
[7] = modulators of LAP4-GFP expression in yeast, primary screen, S. cerevisiae, multiplex flow cytometry (AID 1873;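 active means GFP signal, as percent of the solvent control, above the screen mean plus 3 SD, about 149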); settings: 3 h, at 10 µM, stronger effect = higher value
[8] = inhibitors of CD8+ T cell-vesicle binding, pilot screen, LFA-1/ICAM-1 modulator project, MLPCN validation set, flow cytometry (AID 2523;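 active means response below a set limit, under 55% cells CD8-positive and vesicle-bound, and CD8 cells' 90th-percentile brightness under 279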;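 on vesicle binding response: mean PE anti-B7-1 fluorescence of CD8+ cells relative to row control; 100% = QL9-loaded vesicles with DMSO vehicle in the same plate row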); settings: 2C mouse CD8+ T cells, at 7 µM, stronger effect = lower value; double positive events: measured here: CD8+/vesicle+ event percentage
[9] = biological target: Integrin beta-1 (Homo sapiens) + Integrin alpha-4 (Homo sapiens) (UniProt P13612+P05556); assay: inhibition of HUTS-21 binding to VLA-4, pilot screen, VLA-4 allosteric modulator project, U937 cells, HUTS-21 mAb, flow cytometry, validation set (AID 2674;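 active means inhibition above 50%, about 3 SD of the validation set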;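 further: antibody binding induced by the VLA-4 ligand LDV present at three times its Kd; 0% = LDV ligand with antibody and no compound and 100% = antibody without LDV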); settings: HUTS-21 LIBS mAb binding, at 6.7 µM, stronger effect = higher value
[10] = superoxide lowering in aged yeast cells, pilot screen, validation compound set (AID 2706;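 active means superoxide response below 65% of plate, a cut near 3 SD across the whole screen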;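 further: yeast exposed to compound for one week at 30 degrees C before staining; 100% = mean of all compound wells on the same plate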); settings: S. cerevisiae aging, superoxide DHE fluorescence; at 10 µM; stronger effect = lower value
[11] = biological target: Beta-adrenergic receptor kinase 1 (Homo sapiens) (UniProt P25098); assay: GRK2 binders displacing RNA aptamer, biochemical, validation, human GRK2, bead flow cytometry (AID 488806;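 active means aptamer binding inhibition above 30%, about 3 SD of noise from non-fluorescent compounds; inactive means inhibition at or below 30%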); settings: bead-bound GRK2, FAM-aptamer displacement, at 10 µM, stronger effect = higher value
[12] = biological target: AP-2 complex subunit beta (Homo sapiens) (UniProt P63010); assay: inhibitors of arrestin peptide binding to AP2, pilot screen, biochemical, validation set, GST-AP2 beads, flow cytometry (AID 504541;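 active means inhibition above 54%, about 3 SD of non-fluorescent compounds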;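 further: AP2 carries R879A mutation and is captured from E. coli lysate; bead-bound FITC arrestin peptide fluorescence measuring arrestin peptide binding to AP2; 0% = DMSO wells and 100% = excess unlabeled arrestin peptide control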); settings: FITC arrestin peptide, at 10 µM, stronger effect = higher value
[13] = yeast V-ATPase proton transport modulators, S. cerevisiae, pHLuorin, HTS validation (AID 504600; in the data active means response above about 15%;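 further: plate controls were DMSO for no effect and reference compound for full effect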); settings: S. cerevisiae pHLuorin cytosolic pH, at 10 µM, stronger effect = higher value
[14] = system: anti-desmoglein-3 scFv antibody binding to human DSG3; assay: inhibitors of anti-DSG3 scFv binding to DSG3, pilot screen, biochemical, validation compound set, bead-based, flow cytometry (AID 588368;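 active means binding below the plate cutoff, the plate median minus 3 SD, with a reading above zero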;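 further: signal is the median channel fluorescence of bead-bound GFP antibody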); settings: Protein G beads, DSG3-Fc, scFv-GFP binding, at 10 µM, stronger effect = lower value
[15] = system: Botulinum neurotoxin type F light chain protease (Clostridium botulinum); assay: Botulinum neurotoxin type F light chain protease inhibition, multiplex microsphere flow cytometry, validation set (AID 588459; call rule not given here); settings: multiplex microsphere protease substrate cleavage assay, at 10 µM, stronger effect = higher value
[16] = biological target: Botulinum neurotoxin type A (Clostridium botulinum) (UniProt P0DPI0); assay: BoNT/A light chain protease inhibitors, biochemical, multiplex microsphere flow cytometry, validation set (AID 588460; call rule not given here); settings: at 10 µM, stronger effect = higher value
[17] = biological target: Lethal factor (Bacillus anthracis) (UniProt P15917); assay: Lethal factor protease inhibitors, Bacillus anthracis, multiplex microsphere cleavage assay, validation set (AID 588461; call rule not given here); settings: flow cytometry, at 10 µM, stronger effect = higher value
[18] = inhibitors of fungal efflux pumps CDR1, CDR2, MDR1, pilot screen, validation compound set, multiplex, phenotypic (AID 588506;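 active means efflux inhibition above 0.42, the validation set average plus 4 SD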;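 further: Nile Red retained in cells so higher fluorescence means more efflux inhibition; 0 = negative control wells and 1 = enniatin B 25 µM full block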); settings: S. cerevisiae pump-expressing triplex, Nile Red efflux flow cytometry; at 10 µM; stronger effect = higher value
[19] = biological target: ATP-binding cassette sub-family B member 6 (Homo sapiens) (UniProt Q9NP58); assay: ABCB6 transporter inhibitors, pilot screen, K562-ABCB6 cells, flow cytometry, validation set (AID 588550;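 active means inhibition above the screen-wide mean plus 3 SD, about 51%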;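 further: 0% = DMSO wells and 100% = benzethonium chloride 70 µM positive control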); settings: K562-ABCB6 porphyrin accumulation, 1 h, at 10 µM, stronger effect = higher value
[20] = promoters of myeloid differentiation in arrested cells, primary screen, cell-based, GFP/MAC1 double positive, flow cytometry, validation set (AID 588685;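 active means differentiation response of at least 50%, scaled between solvent and reference control, from cells with both markers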;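 further: compound exposure lasts four days before antibody staining and flow analysis; 0% = DMSO wells and 100% = 5 µM fulvestrant positive control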); settings: ER-HoxA9 marrow cells, stronger effect = higher value
[21] = measured here: daughter cell gate
[22] = measured here: mother cell gate
[23] = measured here: daughter cell gate response
[24] = measured here: mother cell gate response

Chain of Beta-adrenergic receptor kinase 1 (Homo sapiens) (P25098 whole entry, looked up): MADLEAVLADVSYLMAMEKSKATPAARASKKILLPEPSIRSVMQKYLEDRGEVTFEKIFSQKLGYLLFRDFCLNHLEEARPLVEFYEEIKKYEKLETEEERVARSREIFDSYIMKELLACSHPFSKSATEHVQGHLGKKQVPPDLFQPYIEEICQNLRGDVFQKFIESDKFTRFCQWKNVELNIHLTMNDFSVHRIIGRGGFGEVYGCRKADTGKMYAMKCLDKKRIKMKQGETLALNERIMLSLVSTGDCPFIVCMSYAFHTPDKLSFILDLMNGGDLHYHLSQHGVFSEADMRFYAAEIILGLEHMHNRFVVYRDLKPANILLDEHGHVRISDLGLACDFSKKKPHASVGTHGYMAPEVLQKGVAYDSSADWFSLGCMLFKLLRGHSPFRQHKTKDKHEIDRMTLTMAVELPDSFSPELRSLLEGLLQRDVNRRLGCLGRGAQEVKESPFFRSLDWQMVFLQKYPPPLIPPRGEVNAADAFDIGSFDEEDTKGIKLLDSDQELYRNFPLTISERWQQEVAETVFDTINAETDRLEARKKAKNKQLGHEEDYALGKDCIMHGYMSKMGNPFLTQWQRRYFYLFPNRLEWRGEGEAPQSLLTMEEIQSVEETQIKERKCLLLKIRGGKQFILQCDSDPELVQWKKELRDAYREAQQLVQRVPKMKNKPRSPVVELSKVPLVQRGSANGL
Chain of Integrin beta-1 (Homo sapiens) + Integrin alpha-4 (Homo sapiens) (P05556 whole entry, looked up): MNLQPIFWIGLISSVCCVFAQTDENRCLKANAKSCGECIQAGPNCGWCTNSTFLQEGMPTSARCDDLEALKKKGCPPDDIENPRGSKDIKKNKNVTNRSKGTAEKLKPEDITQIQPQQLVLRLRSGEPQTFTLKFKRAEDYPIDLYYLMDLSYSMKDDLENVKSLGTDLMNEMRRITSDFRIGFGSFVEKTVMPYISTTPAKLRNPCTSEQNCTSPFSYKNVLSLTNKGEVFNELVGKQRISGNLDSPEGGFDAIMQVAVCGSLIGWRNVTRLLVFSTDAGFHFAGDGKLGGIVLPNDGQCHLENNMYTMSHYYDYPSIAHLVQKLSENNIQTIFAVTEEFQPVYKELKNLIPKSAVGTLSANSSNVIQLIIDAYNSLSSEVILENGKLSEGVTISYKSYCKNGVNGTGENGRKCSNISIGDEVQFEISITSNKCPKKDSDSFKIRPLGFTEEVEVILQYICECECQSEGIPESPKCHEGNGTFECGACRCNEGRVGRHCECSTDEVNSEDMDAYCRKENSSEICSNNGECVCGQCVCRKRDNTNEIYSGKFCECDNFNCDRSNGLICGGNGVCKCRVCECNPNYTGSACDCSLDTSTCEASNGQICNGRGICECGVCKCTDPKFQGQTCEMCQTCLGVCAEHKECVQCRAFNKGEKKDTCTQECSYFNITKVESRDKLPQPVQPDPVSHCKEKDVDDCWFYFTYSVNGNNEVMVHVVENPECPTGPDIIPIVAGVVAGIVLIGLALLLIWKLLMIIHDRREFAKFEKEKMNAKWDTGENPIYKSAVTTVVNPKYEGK
Chain of Integrin beta-1 (Homo sapiens) + Integrin alpha-4 (Homo sapiens) (P13612 whole entry, looked up): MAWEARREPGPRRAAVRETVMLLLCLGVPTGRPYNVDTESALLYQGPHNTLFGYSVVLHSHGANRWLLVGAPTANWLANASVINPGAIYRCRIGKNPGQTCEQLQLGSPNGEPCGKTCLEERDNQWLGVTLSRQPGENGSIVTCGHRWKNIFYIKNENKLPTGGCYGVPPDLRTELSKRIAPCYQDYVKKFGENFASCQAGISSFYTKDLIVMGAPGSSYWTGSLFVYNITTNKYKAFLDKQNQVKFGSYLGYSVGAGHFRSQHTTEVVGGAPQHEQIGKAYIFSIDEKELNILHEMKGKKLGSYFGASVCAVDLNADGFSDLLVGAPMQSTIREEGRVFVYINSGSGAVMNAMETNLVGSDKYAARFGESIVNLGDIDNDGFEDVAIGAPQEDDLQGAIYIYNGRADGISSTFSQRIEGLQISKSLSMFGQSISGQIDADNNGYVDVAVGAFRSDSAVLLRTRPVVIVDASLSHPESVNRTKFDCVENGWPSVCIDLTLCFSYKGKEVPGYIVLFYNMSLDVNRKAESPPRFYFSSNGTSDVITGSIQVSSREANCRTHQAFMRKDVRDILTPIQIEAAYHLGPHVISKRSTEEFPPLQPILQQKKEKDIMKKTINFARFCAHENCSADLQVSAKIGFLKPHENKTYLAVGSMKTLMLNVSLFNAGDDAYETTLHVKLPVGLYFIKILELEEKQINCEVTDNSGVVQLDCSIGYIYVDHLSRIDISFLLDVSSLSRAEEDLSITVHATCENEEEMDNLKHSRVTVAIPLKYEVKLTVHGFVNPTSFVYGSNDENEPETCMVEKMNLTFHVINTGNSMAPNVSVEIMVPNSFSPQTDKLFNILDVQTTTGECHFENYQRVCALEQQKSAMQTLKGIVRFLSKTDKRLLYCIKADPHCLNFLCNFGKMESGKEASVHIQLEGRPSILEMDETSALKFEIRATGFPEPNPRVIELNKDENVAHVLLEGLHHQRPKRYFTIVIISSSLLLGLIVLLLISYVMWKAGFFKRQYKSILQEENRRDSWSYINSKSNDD
Chain of AP-2 complex subunit beta (Homo sapiens) (P63010 whole entry, looked up, one chain of several): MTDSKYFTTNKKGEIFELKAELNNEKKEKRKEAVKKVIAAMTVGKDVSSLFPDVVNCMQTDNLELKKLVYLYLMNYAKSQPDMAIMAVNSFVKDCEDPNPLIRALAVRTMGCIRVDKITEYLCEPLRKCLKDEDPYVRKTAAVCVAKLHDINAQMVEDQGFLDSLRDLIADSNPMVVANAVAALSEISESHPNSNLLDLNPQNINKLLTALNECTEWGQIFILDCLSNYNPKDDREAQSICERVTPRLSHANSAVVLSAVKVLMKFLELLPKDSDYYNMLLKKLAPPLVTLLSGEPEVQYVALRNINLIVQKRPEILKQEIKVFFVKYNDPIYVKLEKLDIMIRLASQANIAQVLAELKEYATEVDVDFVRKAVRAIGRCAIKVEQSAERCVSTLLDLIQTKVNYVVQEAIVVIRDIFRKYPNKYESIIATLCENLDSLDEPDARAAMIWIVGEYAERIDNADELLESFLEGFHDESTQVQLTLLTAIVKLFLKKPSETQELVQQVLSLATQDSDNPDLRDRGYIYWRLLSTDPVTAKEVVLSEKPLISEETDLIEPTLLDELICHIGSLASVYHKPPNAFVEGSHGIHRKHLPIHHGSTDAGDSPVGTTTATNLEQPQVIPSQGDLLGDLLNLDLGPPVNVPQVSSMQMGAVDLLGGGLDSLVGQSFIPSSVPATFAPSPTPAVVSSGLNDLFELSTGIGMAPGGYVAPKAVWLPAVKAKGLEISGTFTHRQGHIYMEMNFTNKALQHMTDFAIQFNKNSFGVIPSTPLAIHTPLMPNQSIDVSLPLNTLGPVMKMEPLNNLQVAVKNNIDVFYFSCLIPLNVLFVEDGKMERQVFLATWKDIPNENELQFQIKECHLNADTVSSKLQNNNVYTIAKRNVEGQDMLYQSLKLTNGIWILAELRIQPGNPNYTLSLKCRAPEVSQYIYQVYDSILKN
Chain of Botulinum neurotoxin type A (Clostridium botulinum) (P0DPI0 whole entry, looked up): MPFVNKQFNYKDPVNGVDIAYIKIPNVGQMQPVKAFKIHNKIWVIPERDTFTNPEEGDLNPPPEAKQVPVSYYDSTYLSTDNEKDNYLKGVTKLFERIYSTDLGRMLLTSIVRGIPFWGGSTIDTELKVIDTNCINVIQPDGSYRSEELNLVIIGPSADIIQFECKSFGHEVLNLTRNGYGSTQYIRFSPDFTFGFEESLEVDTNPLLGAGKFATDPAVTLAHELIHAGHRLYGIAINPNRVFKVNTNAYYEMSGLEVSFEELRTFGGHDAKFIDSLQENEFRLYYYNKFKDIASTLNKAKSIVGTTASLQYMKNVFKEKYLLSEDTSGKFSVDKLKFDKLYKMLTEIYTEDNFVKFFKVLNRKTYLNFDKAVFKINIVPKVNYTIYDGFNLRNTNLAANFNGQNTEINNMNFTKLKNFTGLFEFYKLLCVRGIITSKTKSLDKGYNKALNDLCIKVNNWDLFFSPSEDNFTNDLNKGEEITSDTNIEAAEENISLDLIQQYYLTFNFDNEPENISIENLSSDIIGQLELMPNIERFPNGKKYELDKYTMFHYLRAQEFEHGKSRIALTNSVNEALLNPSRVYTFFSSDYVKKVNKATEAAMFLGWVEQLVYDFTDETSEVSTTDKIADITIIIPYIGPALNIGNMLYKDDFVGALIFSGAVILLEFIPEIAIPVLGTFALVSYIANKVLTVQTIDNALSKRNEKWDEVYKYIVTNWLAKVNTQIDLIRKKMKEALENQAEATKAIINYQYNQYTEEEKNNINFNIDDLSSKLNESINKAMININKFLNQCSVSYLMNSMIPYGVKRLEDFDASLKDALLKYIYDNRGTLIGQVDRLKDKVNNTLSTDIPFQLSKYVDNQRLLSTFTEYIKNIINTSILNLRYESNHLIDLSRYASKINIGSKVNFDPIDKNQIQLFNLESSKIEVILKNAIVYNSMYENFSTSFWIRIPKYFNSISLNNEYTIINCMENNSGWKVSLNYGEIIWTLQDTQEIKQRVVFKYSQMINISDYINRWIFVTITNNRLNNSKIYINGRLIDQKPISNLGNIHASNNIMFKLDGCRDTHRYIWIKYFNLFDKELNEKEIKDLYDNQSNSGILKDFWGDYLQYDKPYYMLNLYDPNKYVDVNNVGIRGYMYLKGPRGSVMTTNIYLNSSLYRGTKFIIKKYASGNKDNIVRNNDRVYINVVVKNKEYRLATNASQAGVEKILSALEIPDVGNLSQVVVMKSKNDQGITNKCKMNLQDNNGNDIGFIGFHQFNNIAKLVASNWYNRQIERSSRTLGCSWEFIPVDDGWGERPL

Structure (SMILES): O=C(O)c1nn(Cc2ccc(Cl)cc2Cl)c2ccccc12
- GFP response vs DMSO [1]: 101% (inactive)
- GFP response vs DMSO [1, 21]: 98.7%
- GFP response vs DMSO [1, 22]: 104%
- GFP response relative to DMSO [2]: 103% (inactive)
- GFP response relative to DMSO [2, 23]: 100%
- GFP response relative to DMSO [2, 24]: 102%
- GFP response, % of DMSO [3]: 93.9% (inactive)
- GFP response, % of DMSO [3, 21]: 91.5%
- GFP response, % of DMSO [3, 22]: 94.4%

Structure (SMILES): O=C1NC(=O)N(CCC2=CCCCC2)C(=O)/C1=C/c1cccs1
- GFP response vs DMSO [1]: 98.4% (inactive)
- GFP response vs DMSO [1, 21]: 97.9%
- GFP response vs DMSO [1, 22]: 97.6%
- GFP response relative to DMSO [2]: 134% (inactive)
- GFP response relative to DMSO [2, 23]: 128%
- GFP response relative to DMSO [2, 24]: 138%
- GFP response, % of DMSO [3]: 91.2% (inactive)
- GFP response, % of DMSO [3, 21]: 93.6%
- GFP response, % of DMSO [3, 22]: 86.7%

Structure (SMILES): O=C1NC(=S)NC(=O)C1=Cc1ccc2c(c1)CCN2CCCCl
- GFP response vs DMSO [1]: 98.4% (inactive)
- GFP response vs DMSO [1, 21]: 87.8%
- GFP response vs DMSO [1, 22]: 86%
- GFP response relative to DMSO [2]: 163% (active)
- GFP response relative to DMSO [2, 23]: 110%
- GFP response relative to DMSO [2, 24]: 184%
- GFP response, % of DMSO [3]: 85.7% (inactive)
- GFP response, % of DMSO [3, 21]: 90.2%
- GFP response, % of DMSO [3, 22]: 76%

Structure (SMILES): COc1ccc(N2C(=O)/C(=C/c3ccco3)C(=O)NC2=S)cc1
- GFP response vs DMSO [1]: 97.4% (inactive)
- GFP response vs DMSO [1, 21]: 102%
- GFP response vs DMSO [1, 22]: 91.4%
- GFP response relative to DMSO [2]: 91.4% (inactive)
- GFP response relative to DMSO [2, 23]: 94.1%
- GFP response relative to DMSO [2, 24]: 94.2%
- GFP response, % of DMSO [3]: 91.3% (inactive)
- GFP response, % of DMSO [3, 21]: 103%
- GFP response, % of DMSO [3, 22]: 83.7%

Structure (SMILES): Nc1ccc2ccc3cccc[n+]3c2c1
- GFP response vs DMSO [1]: 111% (inactive)
- GFP response vs DMSO [1, 21]: 110%
- GFP response vs DMSO [1, 22]: 110%
- GFP response relative to DMSO [2]: 181% (active)
- GFP response relative to DMSO [2, 23]: 185%
- GFP response relative to DMSO [2, 24]: 178%
- GFP response, % of DMSO [3]: 199% (active)
- GFP response, % of DMSO [3, 21]: 204%
- GFP response, % of DMSO [3, 22]: 196%

Structure (SMILES): CN1C(=O)C(=Cc2ccc(Sc3ccccc3)o2)C(=O)N(C)C1=S
- GFP response vs DMSO [1]: 98.2% (inactive)
- GFP response vs DMSO [1, 21]: 94.4%
- GFP response vs DMSO [1, 22]: 91.3%
- GFP response relative to DMSO [2]: 126% (inactive)
- GFP response relative to DMSO [2, 23]: 114%
- GFP response relative to DMSO [2, 24]: 130%
- GFP response, % of DMSO [3]: 99.3% (inactive)
- GFP response, % of DMSO [3, 21]: 117%
- GFP response, % of DMSO [3, 22]: 84%

Structure (SMILES): COc1cc(/C=C/C(=O)c2c(O)n(CCc3ccccc3)c(=O)[nH]c2=O)ccc1O
- GFP response vs DMSO [1]: 103% (inactive)
- GFP response vs DMSO [1, 21]: 104%
- GFP response vs DMSO [1, 22]: 103%
- GFP response relative to DMSO [2]: 90% (inactive)
- GFP response relative to DMSO [2, 23]: 90.4%
- GFP response relative to DMSO [2, 24]: 88.9%
- GFP response, % of DMSO [3]: 115% (inactive)
- GFP response, % of DMSO [3, 21]: 114%
- GFP response, % of DMSO [3, 22]: 112%

Structure (SMILES): CCOC(=O)C1=C(C)OC(N)=C(C(=O)OCC)[C@@]12C(=O)N(CC(N)=O)c1ccccc12
- percent of DMSO control GFP [4]: 90.9% (inactive)
- GFP response vs DMSO [5]: 120% (inactive)
- percent response of DMSO control [6]: 110% (inactive)
- GFP response vs DMSO [7]: 71% (inactive)
- double positive events [8]: 43.7%
- vesicle binding response [8]: 66.2% (active)
- inhibition [9]: 18.1% (inactive)
- superoxide response (% of plate) [10]: 104% (inactive)
- aptamer binding inhibition [11]: -1% (inactive)
- inhibition [12]: -3.6% (inactive)
- response [13]: 1.98% (inactive)
- binding (% of control) [14]: 104% (inactive)
- inhibition [15]: 0.6% (inactive)
- inhibition [16]: -0.3% (inactive)
- inhibition [17]: 0.4% (inactive)
- efflux inhibition (fraction of control) [18]: -0.31 (inactive)
- inhibition [19]: 6% (inactive)
- differentiation response [20]: 4.09% (inactive)
